An excerpt weighted towards active compounds, which were near 21% of everything screened.
SARS PLpro yeast: blocks SARS-CoV papain-like protease in a yeast assay | actives 0.19% (n = 330,000) | Potency, µM (series often up to 32.9 µM), actives largely listed as activators | AID 485353 | S. cerevisiae expressing SARS-CoV PLpro, growth rescue; calls by dose curve; also: nearly all actives have a fitted effect of over 55% in size
Shiga inhibitor: inhibitors of Shiga toxin in Vero cells. actives 9.2% (n = 290,000). Vero cells, Shiga toxin protein synthesis inhibition reporter. inhibition, % at 38.7 µM; in the data active = inhibition mostly above about 28%, no sharp cut-off; inactive = mostly below about 43%
Cycloheximide cs: counter-screen hit for Shiga toxin inhibitors, cycloheximide; cell reporter, cycloheximide protein synthesis inhibition counterscreen; max response, %; actives 12% (n = 300,000); AID 2314; in the data active = max response mostly above about 13%, no sharp cut-off; inactive = mostly below about 14%; also: read at 38.3 µM for the half of the compounds with a filed dose
Pf growth 48h: inhibits P. falciparum growth in the first generation, 48 h; P. falciparum luciferase growth in erythrocytes, 48 h; Potency, µM (highest dose often 28.7 µM), actives largely listed as inhibitors; actives 5.9% (n = 310,000)
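A one-generation exposure of luciferase-tagged malaria parasites in RPMI 1640/Albumax erythrocyte culture, 37 C and 5% CO2. Inhibition is inferred from decreased luminescence after adding detection reagent.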
NS1 function inh: blocks influenza NS1 protein function. Potency, µM (highest dose often 46.1 µM). actives 0.4% (n = 270,000); calls by dose curve; also: actives are rising curves; nearly all actives have a fitted effect of over 50% in size
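Read-out: OD600 growth recovery of NS1-expressing budding yeast. Cells grown overnight at 30C in -URA glucose medium, washed, resuspended and diluted 1:100 in 2% galactose assay medium, pH 6.0. Same strain lacking NS1 served as positive control.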
Pf growth 96h: P. falciparum growth inhibition at 96 hour, primary screen for plastid delayed-death inhibitors; P. falciparum luciferase reporter growth, 96 h; Potency, µM (highest dose often 28.7 µM), hits mostly inhibitors; actives 6.9% (n = 320,000)
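Two parasite generations (96 h, 37 C, 5% CO2) of compound exposure in infected erythrocytes (0.05% parasitemia, 2% hematocrit). Luciferase-reporter P. falciparum; decreased luminescence indicates inhibited growth, aimed at apicoplast-acting delayed death.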
A number is an active result; . = inactive; ? = inconclusive; / = no result given; + = active, no number. Unless noted, calls follow the shape of the dose curve; as a rule, active = well fitted inhibition curve with a large enough effect; inconclusive = small, poorly fitted or top-dose-only effect, or another doubt; inactive = no such curve, though single readings can be large or run the other way.

SMILES	SARS PLpro yeast	Shiga inhibitor	Cycloheximide cs	Pf growth 48h	NS1 function inh	Pf growth 96h
COc1cccc(-c2noc(C3CCCN(C(=O)Cc4ccccc4)C3)n2)c1 (stereo not drawn)	.	.	22.5	.	.	.
COc1ccc2oc(=O)c(C(=O)NCc3ccccc3)cc2c1	.	.	.	.	.	?
COc1ccc2c(c1)[C@H]1[C@H](CO2)[C@H](c2ccccc2)[C@]2(C)C(=O)Nc3ccc(Br)cc3C(=O)N12	.	/	/	/	/	/
O=C(C1CCN(Cc2ccc(OCc3ccccc3)cc2)CC1)N1CCCC1	.	.	27	.	.	/
CCN(CC)c1ccc(/C=N/NC(=O)c2ccc(Br)o2)cc1	.	37.9	32.9	.	.	?
CN1CCC(=NOc2ccc([N+](=O)[O-])cc2)CC1	.	95	34	.	.	.
O=C1C=C(Nc2cccc3cccnc23)c2ccccc2C1=O	.	.	.	2.08µM	.	.
O=C(CCc1ccccc1)NNC(=O)C12CC3CC(CC(C3)C1)C2	.	.	21	.	.	.
O=C(Nc1ncccc1O)c1ccc2c(c1)OCCO2	.	/	/	?	/	?
Cc1csc(NC(=O)c2oc3ccccc3c2C)n1	.	/	/	.	/	.
Cc1cc(NC(=O)c2ccc(NC(=O)C3CC3)cc2)no1	.	61	30	.	.	.
O=C(N/N=C/c1ccc(-c2ccc(Cl)c(C(=O)O)c2)o1)c1cc2c(ccc3ccccc32)o1	.	.	.	.	.	.
Cc1cccc(CS(=O)(=O)c2ncc(Cl)c(C(=O)Nc3nnc(C(C)C)s3)n2)c1	?	45	54	?	.	?
Cc1cc(C(=O)COC(=O)C2=COCCO2)c(C)n1-c1ccccc1	.	/	/	/	/	/
COCC(C)NS(=O)(=O)c1ccc(C(=O)NC(Cc2ccccc2)c2ccccc2)cc1 (stereo not drawn)	.	.	.	?	.	?
O=C(NC(=S)Nc1cc(-c2nc3ccccc3[nH]2)ccc1Cl)c1ccc2c(c1)OCO2	.	78.1	69.8	4.65µM	.	?
Nn1c(=O)c2ccccc2n2c(SCc3ccc(C(F)(F)F)cc3)nnc12	.	.	.	/	.	?
Cc1ccc(-c2nc3ccccc3[nH]2)cc1NC(=O)/C=C/c1ccco1	.	177.5	85.0	?	.	?
O=C(O)c1ccc(/C=N/Nc2ncc(C(F)(F)F)cc2Cl)cc1	.	.	.	.	.	.
CCN(CC(=O)Nc1ccc(NC(C)=O)cc1)C(=O)CCCSc1nc2ccccc2[nH]1	.	/	/	.	/	.
O=C(CCCc1ccccc1)c1ccccc1	.	96.6	46.4	.	.	.
Nc1c(C(=O)N/N=C/c2ccc(Cl)cc2)cnn1-c1ccccc1	.	.	.	.	.	.
CCOc1ccc(NC(=O)C(C)Sc2nnc(C)n2C)cc1 (stereo not drawn)	.	.	.	.	.	13.1µM
N#CCCN(Cc1cccnc1)C(=O)c1sc2cc(F)ccc2c1Cl	.	.	.	.	.	.
CCC1=C(OC(=O)N(CC)CC)N2C(=O)OC(=NCC(=O)OC)[C@]2(C)[C@H]2C1=CC[C@H]1C(=O)N(C)C(=O)[C@H]12	.	.	.	.	.	.
SMILES	SARS PLpro yeast	Shiga inhibitor	Cycloheximide cs	Pf growth 48h	NS1 function inh	Pf growth 96h
COCCN1Cc2cccc(C(=O)Nc3ccc(C)cc3)c2C1=O	.	.	.	.	/	?
Cc1ccc(NC(=O)C(C)OC(=O)CCN=C2NS(=O)(=O)c3ccccc32)cc1 (stereo not drawn)	.	/	/	.	/	.
C#CCOCCOCCOCCNc1nc(N2CCOCC2)nc(N2CCN(C(=O)[C@H]([C@@H](C)CC)n3cc([C@@H](N)Cc4ccc(O)cc4)nn3)CC2)n1	.	.	.	1.5µM	.	?
O=C1NC(=O)/C(=C/c2ccc(N3CCOCC3)o2)N1	.	.	.	1.47µM	.	?
O=C(NCc1ccccc1)c1cccc(Br)n1	.	.	.	.	.	.
CC(C)NC(=O)c1cc(-c2ccc(Br)cc2)on1	.	121.8	48.8	.	.	?
O=C(CSc1ncn[nH]1)Nc1ccc(OCc2ccccc2)cc1	.	145	34	.	/	.
Cc1nc2ccc(C(=O)c3ccccc3)cc2[nH]1	.	52.9	34.3	.	.	.
O=C(Nc1cccc(S(=O)(=O)N2CCCCC2)c1)c1cc2ccccc2o1	.	/	/	?	/	.
Brc1ccc(N=Cc2ccccn2)cc1	.	54.4	22.1	.	.	.
N=C1c2ccccc2CN1c1ccc(F)c([N+](=O)[O-])c1	.	.	.	12µM	.	?
CCCc1ncc(C(O)c2cccc(OC)c2)n1C (stereo not drawn)	.	.	.	.	.	.
CCOc1cccc(C2C(C(=O)c3ccco3)=C(O)C(=O)N2Cc2ccncc2)c1 (stereo not drawn)	.	.	17	.	.	2.6µM
O=C(COc1ccccc1)NCCSc1ccccc1	.	.	14.0	.	.	?
O=C(c1ccc(S(=O)(=O)c2ccc(F)cc2)c([N+](=O)[O-])c1)N1CCCCCC1	?	.	.	3.29µM	.	.
c1ccc(-c2nc(-c3cccnc3)cs2)cc1	.	51.6	46.1	?	.	?
O=C(c1cc(C2CC2)on1)N1CCN(c2ccc(F)cc2)CC1	.	.	.	.	.	.
Nc1nc(-c2ccc(F)cc2)cs1	.	.	.	.	.	?
O=C(NC12CC3CC(CC(C3)C1)C2)c1cc(F)c(F)c(F)c1F	.	.	.	.	.	.
O=C(NCCc1ccccc1)Nc1cccc(Cl)c1	.	.	49.3	.	.	2.94µM
Nc1nc(SCC(=O)Nc2cccc(F)c2)n[nH]1	.	/	/	/	/	/
CCOC(=O)c1c(C(=O)OCC)c(C)n(CCc2ccc(OC)c(OC)c2)c1C	.	.	.	?	.	9.3µM
Cc1cc(C)c(S(=O)(=O)Nc2cccc(S(=O)(=O)N3CCOCC3)c2)c(C)c1	.	.	.	?	.	.
COc1ccccc1N1CCN(C(=O)CSc2ncccc2-c2nc3ccccc3[nH]2)CC1	.	.	21.4	/	.	.
COc1ccc(C(=O)C/C(=C\C(=O)c2ccc(C)cc2)c2ccccc2)cc1	.	.	.	?	.	10µM
SMILES	SARS PLpro yeast	Shiga inhibitor	Cycloheximide cs	Pf growth 48h	NS1 function inh	Pf growth 96h
CCCOc1ccc2c(CC)cc(=O)oc2c1C	.	.	11	.	.	.
CN(C)CCNc1nc(-c2ccco2)c2c(c1C#N)CC(C)(C)OC2	.	.	.	.	.	?
COc1ccc(CCNC(=O)Cn2cc(C(F)(F)F)cc(Cl)c2=O)cc1OC	.	.	.	6.6µM	.	?
COC(=O)[C@@]1(Cc2ccccc2)[C@H]2C(=O)N(C)C(=O)[C@H]2[C@H]2CN=C(SCc3ccc(C)cc3)N21	.	/	/	/	/	/
COc1ccc(-c2ccc(C3C4C=CCC(C)C4C(=O)N3Cc3ccccc3)c(F)c2)cc1OC (stereo not drawn)	/	.	.	/	/	/
C/C(=N\Nc1nc(C)cc(C)n1)c1ccc(N2CCOCC2)cc1	.	.	.	?	/	?
Cc1cccc(NC(=O)c2cccc(C(=O)Nc3cccc(C)c3)c2)c1	.	.	.	.	.	.
Cc1cc(=O)c(C(=O)O)nn1-c1ccccc1Cl	.	.	.	.	.	.
COc1ccc(-n2nnc3c(SCC(=O)NCc4ccco4)ncnc32)cc1	.	.	19.1	.	.	.
Nc1nc(N2CCN(C(=O)c3ccco3)CC2)nc2ccc(Br)cc12	.	50	25	.	/	.
CCOC(=O)c1ccc(NC(=O)CSc2nc(-c3cccs3)cc(C(F)(F)F)c2C#N)cc1	/	.	.	/	/	/

Screening results deposited in PubChem by National Center for Advancing Translational Sciences (NCATS).
